An excerpt weighted towards active compounds, which were near 2.6% of everything screened.
eIF4H FP inh – inhibitors of RNA binding by human eIF4H. Q15056. eIF4H fluorescence polarization binding assay. inhibition, % at 35 µM. actives 0.94% (n = 290,000). AID 2012;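 further: calls also rest on retests at 20 µM and on dose response follow-up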
PABP1 MLLE inh – blocks PAM2 peptide binding to the PABP1 MLLE domain | AID 588489 | inhibition, % at 20 µM | actives 0.36% (n = 360,000) | GST-MLLE / FITC-PAM2 fluorescence polarization | P11940; in the data active means inhibition above about 35%, passing the limit was not always enough;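 further: plate controls were DMSO wells with GST-MLLE for no effect and wells lacking GST-MLLE protein for full effect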
CRFBP-R2 block – antagonists of CRF-binding protein/CRF-R2 receptor complex | actives 0.59% (n = 350,000) | inhibition, % at 11.8 µM | HEK293 CRF-R2/CRF-BP, CRF-induced calcium fluorescence;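 active means inhibition of the ligand-induced calcium signal above about 50% at the single tested concentration, limit read from the data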
PHOSPHO1 block – blocks human PHOSPHO1 phosphatase activity. recombinant PHOSPHO1, absorbance phosphatase assay. inhibition, % at 13.3 µM. actives 1.1% (n = 290,000); in the data active means inhibition above about 60%
Target sequence (Q8TCT1 whole entry, looked up): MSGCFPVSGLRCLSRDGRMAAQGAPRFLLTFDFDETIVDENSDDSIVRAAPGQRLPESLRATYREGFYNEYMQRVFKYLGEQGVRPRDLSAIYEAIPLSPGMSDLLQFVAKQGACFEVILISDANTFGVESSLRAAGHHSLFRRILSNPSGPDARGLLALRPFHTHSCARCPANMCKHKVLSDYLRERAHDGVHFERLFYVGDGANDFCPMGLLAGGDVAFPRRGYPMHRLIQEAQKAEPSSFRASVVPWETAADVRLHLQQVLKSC
PABP polyA inh – PABP-poly(A) binding inhibition; PABP-poly(A) RNA binding, fluorescence polarization; actives 1% (n = 290,000); P11940; inhibition, % at 35 µM;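 further: calls also rest on retests at 20 µM and on dose response follow-up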
Starred values were filed as active, the others as inactive; ? = inconclusive; . = not tested or not shown; + = active, no number. Unless noted, how the calls were made is not given here.

SMILES	eIF4H FP inh	PABP1 MLLE inh	CRFBP-R2 block	PHOSPHO1 block	PABP polyA inh
CN(C)CC(C)(C)CNS(=O)(=O)c1cccc(Cl)c1Cl	-2	-118	9	75*	40
Cc1[nH]c2ccc(C(=O)OC(C)C(=O)NCc3ccccc3)cc2c1C (centres undefined)	.	-15	23	.	.
Cc1ccc(CNC(=O)CCC(=O)c2cccs2)cc1	2	11	59*	5	11
COc1cc(N)c2ncccc2c1Cl	.	-8	4	.	.
CCOC(=O)C1CCCN(C(=O)c2oc3ccccc3c2C)CC1 (centres undefined)	.	-4	.	.	.
CCn1c(C)[n+](CC)c2ccc(C(=O)N(C)c3ccccc3)cc21	-4	-113	0	45	62*
CCC(C)(C)n1nnnc1C(C(C)C)N(Cc1cccnc1)Cc1ccco1 (centres undefined)	-4	-10	9	28	-12
CCCCSc1nnc(-c2cc(Br)ccc2N)c(=O)[nH]1	-9	0	-9	7	-18
Cc1ccc(-c2nnc(SCC(=O)N3CCCC3)o2)cc1C	-8	-119	-2	92*	-4
Cc1cc2c(c(=O)o1)C(c1ccc([N+](=O)[O-])o1)C(C#N)=C(N)O2 (centres undefined)	93*	14	-10	20	62*
CCOc1ccc(S(=O)(=O)N(CCO)CCO)cc1-c1nc2c(C(C)(C)C)nn(C)c2c(=O)[nH]1	-4	-5	6	-12	1
Cc1cccc(Cl)c1NC(=O)NCCCN1CCCCC1C (centres undefined)	.	-9	.	.	.
CC(=O)Nc1cc(-c2cccc(F)c2)cn2c(-c3ccccc3)cnc12	.	-15	.	.	.
CC1(C(=O)NS(=O)(=O)c2cccc(C#N)c2)CCN1C(=O)C1(c2ccccc2)CC1 (centres undefined)	.	1	.	.	.
COc1ccc(Nc2nc3ccccc3nc2C)cc1	61*	-28	-1	11	62*
CCC(C(=O)NC(C)(C)C)N(Cc1ccc(OC)cc1)C(=O)c1snc(C(N)=O)c1N (centres undefined)	.	-4	-6	.	.
CC1CCC(C(C)C)C(OCC(O)C[N+]2(C)CCCCC2)C1 (centres undefined)	3	-108	11	5	59*
C=CCn1c(SCC(=O)N2CCOCC2)nc2scc(-c3ccco3)c2c1=O	66*	-8	-1	31	67*
O=C(NNS(=O)(=O)c1ccc2ccccc2c1)NC1CCCCC1	2	5	-8	-13	-4
C/C=C/Cn1c(N2CCCCCC2)nc2c1c(=O)[nH]c(=O)n2C	-11	8	-29	-10	1
Cc1ccc(C(=O)N/C(=C/c2ccc(-c3ccc([N+](=O)[O-])cc3)o2)C(=O)NCCCN(C)C)cc1	.	-60	-24	.	.
CCc1nc2ccc(C(=O)NCCc3c[nH]c4ccccc34)cn2c1N(C=O)CCC(C)C	.	-5	.	.	.
S=c1[nH]nc(-c2ccccc2)n1/N=C/C=C/c1ccco1	91	-11	-4	-14	-16
c1ccc2c(c1)ncn2Cc1nnc2sc(-c3ccncc3)nn12	2	29	13	51	9
Cn1c(/C=N/NC(=O)c2ccccc2)nc2ccccc21	-4	3	16	28	3
SMILES	eIF4H FP inh	PABP1 MLLE inh	CRFBP-R2 block	PHOSPHO1 block	PABP polyA inh
Cc1[nH]n(-c2ccccc2)c(=O)c1C(c1cccc([N+](=O)[O-])c1)c1c(C)[nH]n(-c2ccccc2)c1=O	-3	27	30	-26	-12
O=C(O)c1ccccc1NCc1ccncc1	-7	13	-7	21	-9
Cn1c(COc2cccc3cccnc23)nnc1SCC(=O)O	-5	15	1	35	10
CCC1(c2ccc(Cl)cc2)NC(=S)N(c2ccc(C)c(C)c2)N1 (centres undefined)	10	-23	3	68*	0
N#CC1=C(N)N(c2ccccc2)C(=O)C1	32	-1	-7	-4	54*
COc1cccc(S(=O)(=O)N(C)C[C@H]2OCc3cn(nn3)CCCC(=O)N([C@@H](C)CO)C[C@@H]2C)c1	.	-2	.	.	.
N#C/C(=C(/O)COC(=O)COc1cccc(Br)c1)c1nc2ccccc2[nH]1	13	-31	100*	-10	7
CCOc1ccccc1NC(=O)NC(C)c1ccc2c(c1)OCO2 (centres undefined)	7	-2	.	41	-6
O=c1cccccc1NN=C1CCCCCC1	59*	18	4	12	28*
COc1ccc(OC)c(Nc2nc(-c3sc(NC(=O)c4ccccc4)nc3C)cs2)c1	-8	.	.	34	-13
NC(=O)CC(NC(=O)Cc1ccc(Cl)cc1)c1ccc(NCCCN2CCCC2=O)c([N+](=O)[O-])c1 (centres undefined)	69*	-7	5	41	28
CC(COc1ccccc1)N(CCCl)Cc1ccccc1 (centres undefined)	+	5	-9	-11	50*
CCOC(=O)Cn1cc(Cn2c3ccccc3c(=O)n2C(C)C)nn1	.	8	.	.	.
Cc1ccc(S(=O)(=O)c2nnn3c2nc(N2CCCCC2)c2ccccc23)cc1	1	6	51*	-11	-5
CCOC(=O)CSC1=C(C#N)C(c2sccc2C)C(C(C)=O)=C(C)N1 (centres undefined)	-9	-34	26	-119	8
Cn1c(Cc2c[nH]c3ccccc23)n[nH]c1=S	6.5*	-18	9	89*	70
S=c1[nH]cc(-c2ccccc2)n1-c1ccccc1Cl	-7	-6	-12	-20	-6
COC(=O)c1ccc(CC2(C)C(=O)Nc3ccc(-c4cccc(C(F)(F)F)c4)cc32)o1 (centres undefined)	.	-1	.	.	.
Cc1cc(O)ccc1-c1cccc2nccn12	.	0	.	.	.
COc1ccc(N2C(=O)CC(SCCc3nc4ccccc4[nH]3)C2=O)cc1 (centres undefined)	-10	40*	-22	-7	-10
O=C(COc1ccc(Cl)cc1Cl)Nc1ccccc1F	.	0	125*	.	.
Oc1ccc2c(c1)C1CCCC1(N1CCOCC1)O2 (centres undefined)	34	9	1	13	33
O=C1NC(=S)N/C1=C/c1cccn1-c1ccc([N+](=O)[O-])cc1	84*	-6	25	6	6.9*
O=C1CSC(=S)N1/N=C/c1cccnc1	-8	43*	0	-6	-2
COc1ccc(NC(=S)Nc2cccc3cnccc23)cc1	57	20	17	26	+
CC1(C(=O)NS(=O)(=O)c2ccc(C#N)cc2)CCN1C(=O)Cc1cc(F)ccc1F (centres undefined)	.	8	.	.	.
